Measurements taken from PubChem BioAssay.
The source made the active and inactive calls.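 How the source made its calls, unless noted: active means fluorescence slope after compound addition differing from the mean of all screened samples at 99.7% confidence, in either direction; inactive means the rest.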

What was measured:
[1] = inhibitors of TNFa-induced NFkB p65 translocation, primary screen, imaging, HUVEC, MLSMR starter and 10KST1 sets (AID 438;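 active means inhibition above 20% together with a positive visual image hit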;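 further: compound added about 3h40 before a 20 min TNFalpha stimulation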;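 on inhibition: signal is the nuclear over cytoplasmic p65 intensity ratio per well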); conditions: HUVEC TNFa-induced p65 nuclear translocation; cell count: measured here: nuclei count (cytotoxicity indicator), at 2.08 µM; inhibition: at 2 µM, stronger effect = higher value, 0% TNFa-plus-vehicle, 100% no-TNFa wells
[2] = reduction of polyQ htt aggregates in cells – imaging, exon1htt(103Q)mCFP cells, high-content imaging, primary screen (AID 483;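 active means visual image review flags a hit and inhibition of aggregation exceeds 20%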;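 further: compound exposure lasted 3 days before fixation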;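 on nuclei count: percent of the per-plate median nuclei count of sample wells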); conditions: exon1htt(103Q)mCFP cell line, aggregate imaging, at 2 µM; inhibition of aggregation: stronger effect = higher value; nuclei count: measured here: cell count, toxicity
[3] = endothelial E-selectin expression blockers – imaging, HUVEC, immunofluorescence, MLSMR starter and 10KST1 sets, primary screen (AID 487;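 active means visually confirmed hit in the image check and inhibition above 20%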;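 on inhibition: signal is fraction of cell area covered by stained E-selectin grains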;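 on nuclei count: 100% = median nuclei count of all wells on the same plate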); conditions: HUVEC TNFalpha-induced E-selectin immunofluorescence imaging, at 2 µM; inhibition: stronger effect = higher value; nuclei count: measured here: cell number, toxicity
[4] = biological target: Voltage-gated potassium channel subunit beta-2 (Rattus norvegicus) (UniProt P62483); test: inhibitors of rat Kvbeta2 reductase activity – biochemical, NADPH fluorescence, primary screen (AID 622;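 active means fluorescence slope higher than the sample average by over 3 SD, cut at about -0.22 in these data, passing the limit was not always enough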;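 further: slope of raw intensity against log time taken from 70 to 1610 s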); conditions: recombinant KvBeta, 4-cyanobenzaldehyde reduction, at 10 µM, stronger effect = higher value
[5] = biological target: Voltage-gated potassium channel subunit beta-2 (Rattus norvegicus) (UniProt P62483); test: enhancers of rat Kvbeta2 NADPH turnover – biochemical, NADPH fluorescence, primary screen (AID 623;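 active means NADPH fluorescence slope more negative than the mean of all samples by about 3 SD, 99.7% confidence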;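 further: fluorescence intensity change per second fitted from 20 to 320 s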); conditions: Recombinant KvBeta, NADPH fluorescence decrease slope, 10 min; at 10 µM; stronger effect = lower value
[6] = biological target: Alpha-2C adrenergic receptor (Homo sapiens) (UniProt P18825); test: compounds altering alpha2C-coupled GIRK flux – cell-based, HEK293 alpha2C/GIRK1/2, thallium flux, primary screen (AID 624); conditions: thallium flux BTC fluorescence, at 10 µM, actives lie on both sides;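 further: slope of fluorescence ratio to pre-addition baseline per second over 15 to 24 s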
[7] = blockers of RIG-like receptor reporter activation – cell-based, Sendai virus stimulus, luciferase, 10K MLSCN set, TLR/RLR signaling modifier project, primary screen (AID 602276;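 active means inhibition at or above 50% at 10 µM; inactive means inhibition below 50%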;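 further: firefly luciferase from ISG56 promoter only with Renilla not read in this screen; 0% = Sendai virus plus DMSO and 100% = medium plus DMSO without virus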); conditions: HEK293 RL24 IRF3 luciferase reporter, at 10 µM, stronger effect = higher value
[8] = TLR3 IRF3 reporter activation blockers – cell-based, poly I:C stimulus, luciferase, 10K MLSCN set, primary screen (AID 602277;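 active means inhibition of the reporter signal at or above 50%; inactive means inhibition below 50%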); conditions: HEK293-TLR3 RL24 IRF3 luciferase reporter, at 10 µM, stronger effect = higher value

Voltage-gated potassium channel subunit beta-2 (Rattus norvegicus), sequence (P62483 whole entry, looked up): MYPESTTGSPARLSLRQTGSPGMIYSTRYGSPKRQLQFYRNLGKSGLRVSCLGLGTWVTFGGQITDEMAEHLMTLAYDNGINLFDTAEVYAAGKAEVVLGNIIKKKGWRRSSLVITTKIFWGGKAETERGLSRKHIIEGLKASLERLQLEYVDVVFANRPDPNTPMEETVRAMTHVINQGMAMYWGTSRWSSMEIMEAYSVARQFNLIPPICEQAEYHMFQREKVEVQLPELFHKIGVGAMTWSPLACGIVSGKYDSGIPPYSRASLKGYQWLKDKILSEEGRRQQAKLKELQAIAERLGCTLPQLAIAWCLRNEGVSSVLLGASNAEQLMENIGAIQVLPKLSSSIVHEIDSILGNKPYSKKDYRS
Alpha-2C adrenergic receptor (Homo sapiens), sequence (P18825 whole entry, looked up): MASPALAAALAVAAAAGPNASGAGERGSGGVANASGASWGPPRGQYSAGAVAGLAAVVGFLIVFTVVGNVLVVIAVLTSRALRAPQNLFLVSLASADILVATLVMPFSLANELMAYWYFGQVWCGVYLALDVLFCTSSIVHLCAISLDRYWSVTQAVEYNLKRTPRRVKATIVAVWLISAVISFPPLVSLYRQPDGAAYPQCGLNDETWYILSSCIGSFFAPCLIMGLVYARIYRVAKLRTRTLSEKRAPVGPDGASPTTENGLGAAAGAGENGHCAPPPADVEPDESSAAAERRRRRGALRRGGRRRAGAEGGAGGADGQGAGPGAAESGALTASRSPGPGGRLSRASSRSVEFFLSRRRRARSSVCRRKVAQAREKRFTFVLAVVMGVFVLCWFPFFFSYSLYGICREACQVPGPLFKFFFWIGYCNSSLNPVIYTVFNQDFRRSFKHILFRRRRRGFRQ

| SMILES | cell count [1] | inhibition [1] | inhibition of aggregation [2] | nuclei count [2] [%] | inhibition [3] | nuclei count [3] [%] | fluorescence slope [4] | NADPH fluorescence slope [5] | slope [6] | inhibition [7] | inhibition [8] |
| --- | --- | --- | --- | --- | --- | --- | --- | --- | --- | --- | --- |
| Fc1cccc(-c2cc3nc4c(c(N5CCN(c6cnccn6)CC5)n3n2)CCCC4)c1 | 468 | -3.1% (inactive) | -5.2% (inactive) | 101 | -80.1% (inactive) | 100 | -0.622 (inactive) | -2.7e-05 (inactive) | 0.00757 (inactive) | -15.7% (inactive) | -16.1% (inactive) |
| CC(C)(C)NC(=O)Cn1nnnc1-c1nonc1N | 433 | 9.2% (inactive) | -5.9% (inactive) | 120 | -94.7% (inactive) | 120 | -0.618 (inactive) | -4.6e-05 (inactive) | 0.00302 (inactive) | -5.7% (inactive) | -10.1% (inactive) |
| Cc1c(Cl)cccc1NC(=O)CCN1CCCCC1 | 329 | -1.3% (inactive) | -7.5% (inactive) | 112 | -67.3% (inactive) | 133 | -0.514 (inactive) | 3e-05 (inactive) | 0.00469 (inactive) | 17.5% (inactive) | 20% (inactive) |
| CCOc1ccc2nc(Nc3nc4c(c(=O)[nH]3)CCC4)nc(C)c2c1 | 612 | 0.8% (inactive) | -12.1% (inactive) | 112 | -9.2% (inactive) | 110 | -0.429 (inactive) | -5.3e-05 (inactive) | 0.00628 (inactive) | -19.8% (inactive) | -83.1% (inactive) |
| C=CCn1c(Cc2cccs2)nnc1SCC(=O)Nc1ccc(OC)c(OC)c1 | 268 | 4% (inactive) | 19.5% (inactive) | 87.7 | -26.5% (inactive) | 134 | -0.445 (inactive) | -1.9e-05 (inactive) | 0.00229 (inactive) | 13.5% (inactive) | 26.6% (inactive) |
| COc1cc(CN2CCSCC2)cc(OC)c1OC | 642 | -1.9% (inactive) | 12.3% (inactive) | 60.4 | -13.9% (inactive) | 98.2 | -0.486 (inactive) | 2.1e-05 (inactive) | 0.00258 (inactive) | -4.06% (inactive) | 20% (inactive) |
| COc1ccc(N2CCN(CCNS(=O)(=O)c3cccc4nsnc34)CC2)cc1 | 353 | -3% (inactive) | 8.4% (inactive) | 106 | -119% (inactive) | 104 | -0.443 (inactive) | 1.8e-05 (inactive) | 0.00512 (inactive) | 11.2% (inactive) | 18% (inactive) |
| Cc1cccc(NC(=O)c2oc3c(c2C)C(=O)CC(C)(C)C3)n1 | 256 | -4% (inactive) | -4.5% (inactive) | 90.8 | -63.6% (inactive) | 93.5 | -0.403 (inactive) | -7.1e-05 (inactive) | 0.00548 (inactive) | -18% (inactive) | -30.8% (inactive) |
| COC(=O)/C=c1\sc2ncnn2c1=O | 286 | -11% (inactive) | 6.6% (inactive) | 111 | -34.9% (inactive) | 107 | -0.624 (inactive) | -1.3e-05 (inactive) | 0.00688 (inactive) | 18.3% (inactive) | 26.1% (inactive) |
| OCc1nc2ccccc2n1CCCOc1ccccc1 | 291 | -6% (inactive) | 11.9% (inactive) | 87 | -17.2% (inactive) | 96.5 | -0.382 (inactive) | -5.7e-05 (inactive) | 0.00561 (inactive) | -34.5% (inactive) | -119% (inactive) |
| COc1ccc(NS(=O)(=O)c2coc(C(N)=O)c2)cc1Cl | 734 | -6.3% (inactive) | 24% (inactive) | 86.4 | -27.2% (inactive) | 116 | -0.605 (inactive) | 1.2e-05 (inactive) | 0.00632 (inactive) | 6.28% (inactive) | 29.4% (inactive) |
| Cc1cc(C)c2cc3c(ccn3C3OC[C@H](O)[C@H](O)[C@H]3O)cc2n1 (some centres undefined) | 699 | -21.8% (inactive) | -19.6% (inactive) | 121 | -106% (inactive) | 95.9 | -0.0157 (active) | -2.8e-05 (inactive) | 0.002 (inactive) | 15.4% (inactive) | 27.3% (inactive) |
| O=C(Nc1c(C(=O)NCc2ccco2)cnn1-c1ccccc1)c1ccc(F)cc1 | 400 | 6.3% (inactive) | 12.1% (inactive) | 81.6 | -23.9% (inactive) | 89.1 | -0.294 (inactive) | -2.8e-06 (inactive) | 0.00584 (inactive) | -1.86% (inactive) | 15.1% (inactive) |
| Cc1ccc(S(=O)(=O)C2(C(=O)NC3CCCC3)CC2)cc1 | 463 | -4.2% (inactive) | -10.8% (inactive) | 110 | -58.4% (inactive) | 115 | -0.602 (inactive) | 1.6e-05 (inactive) | 0.00643 (inactive) | 13.7% (inactive) | 36.5% (inactive) |
